SMN2 splice up – SMN2 splice variant enhancement. hit rate 2.8% among 210,000. HEK293 SMN2-luciferase splicing reporter, luminescence, 30-36 h. AID 1458. Potency, µM (top dose mostly 46.1 µM), for the others: at the top dose activity change, positive = activation, most hits filed as activators; note: % of control where 0% means no effect; nearly all actives have a fitted effect of over 55% in size
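HEK293 cells carry an SMN2 minigene-luciferase reporter in which exon 7 inclusion puts luciferase in frame. Cells were seeded at 2000 cells/well, attached for 10-12 hours, then exposed to compounds for 30-36 hours at 37C before ONE-Glo luminescence.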
Rab9 prom act – Rab9 promoter activation; Huh7 Rab9 promoter-luciferase reporter, luminescence, 24 h; Potency, µM (top dose mostly 9.22 µM), without a hit: at the top dose activation, negative = inhibition, hits mostly activators; hit rate 2.8% among 320,000; AID 485297; note: % of control where 0% means no effect; nearly all actives have a fitted effect of over 60% in size
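Cells were plated at 1500 per well in reduced-serum medium with 10% FBS and left 2 h. Compound in DMSO was then added for 24 h at 37 °C. Reporter signal was read by luminescence after 10 min with luciferase detection reagent.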
KinaseGlo FLuc – counter-screen: inhibitors of Kinase-Glo firefly luciferase; Kinase-Glo luciferase, ATP luminescence, 8 min; Potency, µM (top dose mostly 38.3 µM), without a hit: top-dose activity change, negative = inhibition, usual class: inhibitors; Q27757; AID 1379; hit rate 0.28% among 200,000; note: % is set by controls: 0 for no effect and ±100 for the full control effect; nearly all actives have a fitted effect of over 60% in size
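Light output from Kinase-Glo luciferase with luciferin and 10 uM ATP in 50 mM imidazole pH 7.2, KCl, MgCl2, Tween 20, BSA; compound pin-delivered, 8-min ambient incubation, then luminescence read.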
ELG1 genotox – inducers of genotoxicity in HEK293T ELG1-luciferase cells | AID 504466 | hit rate 1.3% among 330,000 | HEK293T ELG1-luciferase reporter, luminescence, 16 h | Potency, µM (highest dose often 46 µM), without a hit: top-dose activity change, positive = activation, most hits filed as activators; note: % of control where 0% means no effect; nearly all actives have a fitted effect of over 60% in size
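ELG1-luciferase HEK293T cells, 2,000/well; compound pinned in; 16 hr, 37 °C, 5% CO2; ONE-Glo, 30 min RT; luminescence on CCD imager.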
NPC1 prom act – NPC1 promoter activation. Huh7 NPC1 promoter luciferase reporter, 24 h. Potency, µM (titrated, usually from 9.22 µM), inactives show at the top dose activation, most hits filed as activators. hit rate 2.4% among 320,000. AID 485313; note: % of control where 0% means no effect; nearly all actives have a fitted effect of over 60% in size
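Stably transfected Huh7 (NPC1 promoter→luciferase), 1500 cells/well in Opti-MEM + 10% FBS, 2 h settle, then compound 24 h at 37 °C. Luminescence after 10 min with Amplite reagent.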
FLuc modulator – counter-screen for miR-21 project: firefly luciferase inhibitors or activators | purified FLuc, Km substrates, luminescence inhibition | Potency, µM (top dose mostly 57.5 µM), without a hit: at the top dose activity change, negative = inhibition, actives largely listed as inhibitors | hit rate 6.9% among 360,000 | AID 588342;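 note: plate controls were vehicle for no effect and reference inhibitor for full effect; nearly all actives have a fitted effect of over 55% in size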
Target sequence (P08659 whole entry, looked up): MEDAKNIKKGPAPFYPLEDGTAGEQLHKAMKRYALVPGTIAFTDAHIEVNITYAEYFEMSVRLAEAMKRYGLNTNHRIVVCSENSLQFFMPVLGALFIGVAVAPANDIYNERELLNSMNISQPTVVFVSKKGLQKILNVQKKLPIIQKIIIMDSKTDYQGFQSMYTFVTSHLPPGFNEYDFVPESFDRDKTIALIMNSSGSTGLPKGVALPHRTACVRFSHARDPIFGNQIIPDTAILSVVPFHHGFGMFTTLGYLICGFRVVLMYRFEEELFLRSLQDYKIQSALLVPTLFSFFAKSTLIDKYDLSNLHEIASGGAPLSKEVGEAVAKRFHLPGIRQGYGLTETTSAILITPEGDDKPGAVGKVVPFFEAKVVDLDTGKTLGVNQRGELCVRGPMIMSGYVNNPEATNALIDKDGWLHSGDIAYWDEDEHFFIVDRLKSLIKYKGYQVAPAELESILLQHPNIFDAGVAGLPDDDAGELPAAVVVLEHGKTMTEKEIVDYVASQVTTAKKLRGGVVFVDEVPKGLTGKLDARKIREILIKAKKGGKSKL
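Purified P. pyralis luciferase (10nM final) with 10uM D-luciferin and 10uM ATP (Km levels) in 50mM Tris acetate pH 7.5, 10mM Mg acetate, 0.01% Tween-20, 0.05% BSA; qHTS 6-point titration, ~60 µM downward; luminescence read.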
Active calls of the source: *; ? = inconclusive; nt = no result shown; [ ] = dose if it differs, or a comment. Shown are actives, neighbours in structure and some others; about 7.5% of the full set was active somewhere. Calls come from the whole dose curve; as a rule, active = well fitted curve in the direction sought with a large enough effect; inconclusive = small, poorly fitted or top-dose-only effect, or another doubt; inactive = no such curve, though single readings can be large; an effect the other way counts as inactive or inconclusive. Potency is the fitted concentration of half-maximal effect.

SMILES	SMN2 splice up	Rab9 prom act	KinaseGlo FLuc	ELG1 genotox	NPC1 prom act	FLuc modulator
COCCN(C(=S)Nc1c(C)cccc1C)C(C)c1ccco1 (stereo not drawn)	nt	-8.1%	nt	0.0%	-3.8%	-1.6%
Cc1c(C(=O)Nc2nccs2)oc2ccc(F)cc12	nt	1.58µM*	nt	14.4%	3.55µM*	?
COc1ccc(/C=N/N(C)c2cc(=O)n(C)c(=O)[nH]2)cc1OC	9.6%	4.8%	-2.9%	?	-0.4%	16.9µM*
c1ccc(SCc2nc(-c3ccccn3)no2)cc1	11.2µM*	?	-2.4%	18.4µM*	3.55µM*	16.9µM*
Cc1ccc(Nc2nc3ccccc3n3cnnc23)cc1C	nt	?	nt	9.8%	1.12µM*	?
CCOc1ccc(CCNC(=O)C2CCCN(S(=O)(=O)N3CC(C)CC(C)C3)C2)cc1OCC (stereo not drawn)	nt	-6.6%	nt	-7.3%	-2.0%	1.2%
Cn1nnnc1SCC(=O)c1ccc2c(c1)OCCO2	nt	?	-10.4%	9.1%	22.6%	?
O=C1C(Cl)=C(N2CCCCC2)C(=O)N1Cc1ccccc1	-24.7%	-2.9%	-7.2%	-0.8%	-6.2%	-1.6%
Cc1cccnc1NC(=O)CCNC(=O)c1ccc(Cl)cc1	nt	3.7%	nt	7.5%	1.2%	5.2%
C[C@H](NC(=O)C1CCN(S(=O)(=O)c2ccccc2)CC1)C(=O)NCc1ccc(Cl)cc1Cl	nt	-10.1%	nt	-11.3%	-3.4%	0.9%
CCCc1cc(=O)n2[nH]c(-c3ccc(Cl)cc3)cc2n1	nt	2.82µM*	nt	?	?	15.1µM*
COc1cccc(Sc2nc(-c3ccccc3)ncc2S(C)(=O)=O)c1	nt	-2.3%	nt	1.0%	-4.0%	16.9µM*
O=c1c2ccccc2[nH]c2ccc(O)cc12	nt	6.3%	nt	?	3.6%	?
c1ccc(Cc2nnc3sc(-c4ccncc4)nn23)cc1	-4.0%	-3.6%	2.1%	-5.8%	0.8%	-2.2%
Cc1c(C(=O)N2CCC(C(=O)Nc3ccc(F)c(Cl)c3)CC2)sc2nc[nH]c(=O)c12	nt	nt	nt	nt	nt	0.5%
COc1ccc(C(=O)Oc2ccc3oc(=O)sc3c2)cc1	0.6%	9.7%	-3.1%	?	-2.3%	10.7µM*
O=C1c2ccccc2-c2ccc(C(=O)N3CCCCC3)cc21	11.6%	?	-0.4%	?	?	26.9µM*
CCCCCCCCNC(CO)(CO)CO	nt	-9.5%	nt	-5.9%	-0.9%	2.3%
Cc1ccc(/C=N/NC(=O)c2cccc(NC(=O)c3ccccc3C)c2)o1	nt	-0.9%	nt	0.0%	3.0%	?
O=C(Nc1ccccc1)Nc1ccccn1	14.1µM*	?	-2.8%	?	?	12µM*
COC(=O)c1ccccc1NC(=O)COC(=O)[C@H](C)NC(N)=O	nt	2.8%	nt	0.2%	1.9%	3.4%
Cc1cc(=O)n(Cc2c(F)cccc2Cl)c2c1c(C)nn2C	nt	nt	nt	nt	nt	-14.9%
COc1ccc2nc(NC(=O)CSc3nc(SC)ns3)sc2c1	?	?	-1.5%	13.6%	20.3%	?
Cc1cc(=S)n(-c2ccccc2)n1C	-16.6%	25.2%	-0.2%	16.4µM*	17.5%	8.3%
Cc1cc(=O)n2nc(-c3ccc(C(F)(F)F)cc3)sc2n1	11.2µM*	?	-6.6%	3.98µM*	?	?
SMILES	SMN2 splice up	Rab9 prom act	KinaseGlo FLuc	ELG1 genotox	NPC1 prom act	FLuc modulator
CC(C)c1nn2c(=O)cc(COC(=O)C3CCCCC3)nc2s1	nt	nt	nt	nt	nt	23.9µM*
O=C(Nc1ccc2c(c1)CCC2)c1ccc(Br)o1	12.6µM*	3.16µM*	-20.6%	6.51µM*	3.55µM*	6.75µM*
Cc1ccc(NC(=O)Cn2c(=O)n(-c3ccc(C)cc3)c(=O)c3c2cnn3C)cc1	7.0%	nt	nt	nt	nt	-0.9%
C/C(=N/NC(=O)c1cc(C2CC2)[nH]n1)c1cccs1	2.51µM*	0.282µM*	?	?	0.355µM*	1.51µM*
CC(/C=N/Nc1ccc2nncn2n1)=C\c1ccccc1	nt	11.8%	nt	4.9%	2.4%	15.1µM*
CCOc1ccc2nc(NC(=O)Nc3cccs3)sc2c1	2.82µM*	1.58µM*	-4.8%	2.59µM*	?	0.757µM*
COc1cccc(-c2ccc(-c3noc(-c4ccccc4F)n3)c(OC)n2)c1	21.2%	-4.2%	1.3%	?	4.1%	?
CCCc1cc(C(=O)Nc2nnc(C)s2)cs1	?	3.55µM*	-5.8%	?	?	9.53µM*
CCOc1cccc(C(=O)Nc2ccc3ccccc3c2)c1	nt	0.562µM*	nt	0.461µM*	2.24µM*	0.477µM*
COCCCNC(=O)COc1ccc(Br)cc1Cl	15.8µM*	?	0.5%	?	?	?
O=C(COCc1cc(-c2cccs2)on1)NC1CCCCC1	nt	0.3%	nt	2.1%	-4.4%	-0.2%
COc1cc(N)c(Cl)cc1C(=O)OCC(=O)N1CCc2ccccc21	nt	-5.2%	nt	1.1%	1.9%	1.7%
Cc1cc(C(=O)NNC(=S)NC(=O)/C=C/c2ccccc2Cl)n[nH]1	2.0%	6.0%	1.8%	-3.3%	8.8%	23.9µM*
C[C@]12O[C@H]1[C@@H](O)C(Br)=C(CO)[C@H]2O	-2.4%	nt	-0.8%	nt	nt	nt
CCN(CC(=O)NCc1ccc(Cl)cc1)C(=O)Cc1ccccc1[N+](=O)[O-]	nt	3.55µM*	nt	?	2.51µM*	?
CCOc1cccc(C(=O)Nc2ccc(N3CCCC3)cc2)c1	nt	?	nt	17.5%	?	6.01µM*
CCOc1nc(-c2ccc(C)cc2)ccc1-c1noc(-c2cccnc2)n1	nt	-2.2%	-0.3%	0.9%	-0.3%	0.5%
O=C(O)c1cc(NN=C2c3ccccc3-c3ccccc32)ccc1Cl	nt	0.5%	nt	1.1%	-2.5%	?
CN(C)c1ccc(C(=O)c2ccc(O)cc2O)cc1	?	21.4%	-3.2%	?	?	10.7µM*
O=C(COC(=O)c1cccs1)NCCC1=CCCCC1	?	8.2%	-6.4%	-0.9%	-1.4%	19µM*
COc1cccc(/C=N/Nc2nn3cnnc3c3ccccc23)c1O	-18.8%	-22.1%	-5.3%	-0.1%	-16.3%	-5.9%
Cc1noc(C)c1C(=O)NCc1ccccc1F	9.4%	-3.9%	7.5%	1.6%	0.7%	-1.3%
Cc1ccccc1CCNC(=O)c1ccc2c(c1)nc1n2CCOC1	nt	nt	nt	nt	nt	6.01µM*
CCCCCCCC/C=C\CCCCCCCC(=O)N(CCO)CCO	-6.5%	nt	nt	nt	nt	nt
NC(=O)c1cc([N+](=O)[O-])ccc1NCc1ccc(O)cc1	nt	4.0%	nt	?	15.2%	-10.9%
O=C(O)c1ccccc1C(=O)Nc1ccc(Br)c2cccnc12	2.0%	2.9%	5.0%	5.6%	-0.9%	23.9µM*
